Reference: PubChem BioAssay
Unmarked numbers belong to inactive results. A call without a number means that no potency is given here. For part of these data: Potency and affinity values are given separately. The source made the active and inactive calls. Unless noted, how the calls were made is not given here.

What was measured:
[1] = antimalarial activity against Dd2 strain (AID 2302;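 active means growth inhibition above 50% at the single 2 µM test dose, taken to imply half-maximal potency below 2 µM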); settings: P. falciparum Dd2 in RBCs, LDH growth readout, 72 h; at 2 µM; stronger effect = higher value
[2] = human hepatoma cell viability loss – ATP luminescence, cytotoxicity control for P. falciparum antimalarial project, primary screen (AID 2303;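 active means inhibition above 50%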); settings: HepG2 viability, 24-48 h, at 10 µM, stronger effect = higher value
[3] = molecular target: L-lactate dehydrogenase (Plasmodium falciparum (isolate CDC / Honduras)) (UniProt Q27743); test: PfLDH activity inhibition – cell lysate, 3D7 strain, counter-screen for P. falciparum growth inhibition project (AID 2304); settings: P. falciparum 3D7 crude extract, LDH APAD/NBT absorbance; at 2 µM; stronger effect = higher value
[4] = inhibition of 3D7 malaria parasite growth – strain 3D7 (AID 2306); settings: P. falciparum 3D7 erythrocytic growth, LDH absorbance, 72 h; at 2 µM; stronger effect = higher value
[5] = molecular target: Calcium-dependent protein kinase 1 (Plasmodium falciparum (isolate 3D7)) (UniProt P62344); test: PfCDPK1 kinase inhibitors, biochemical, TCAMS library (AID 1159585; cut-off not given, nearly all actives have IC50 up to about 0.98 µM;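 further: inhibitors leave more ATP so luminescence rises with inhibition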); settings: recombinant PfCDPK1, Kinase-Glo ATP depletion luminescence
[6] = molecular target: Plasmodium falciparum protein kinase 6 (PK6, PF3D7_1337100) (UniProt Q8IDW1); test: PfPK6 kinase inhibitors, biochemical, TCAMS library (AID 1159586); settings: recombinant PfPK6, Kinase-Glo ATP depletion luminescence
[7] = molecular target: Protein kinase 7 (PK7), Plasmodium falciparum 3D7 (PF3D7_0213400) (UniProt Q7YTF7); test: inhibition of Plasmodium PK7 catalytic activity – biochemical, TCAMS antimalarial set, Kinase-Glo luminescence (AID 1159587); settings: recombinant PfPK7, Kinase-Glo ATP depletion luminescence
[8] = molecular target: Calcium-dependent protein kinase 4 (Plasmodium falciparum (isolate 3D7)) (UniProt Q8IBS5); test: PfCDPK4 kinase inhibitors, biochemical, TCAMS library (AID 1159588; cut-off not given, nearly all actives have IC50 up to about 0.91 µM); settings: recombinant PfCDPK4, Kinase-Glo ATP depletion luminescence
Calcium-dependent protein kinase 4 (Plasmodium falciparum (isolate 3D7)), sequence (Q8IBS5 whole entry, looked up): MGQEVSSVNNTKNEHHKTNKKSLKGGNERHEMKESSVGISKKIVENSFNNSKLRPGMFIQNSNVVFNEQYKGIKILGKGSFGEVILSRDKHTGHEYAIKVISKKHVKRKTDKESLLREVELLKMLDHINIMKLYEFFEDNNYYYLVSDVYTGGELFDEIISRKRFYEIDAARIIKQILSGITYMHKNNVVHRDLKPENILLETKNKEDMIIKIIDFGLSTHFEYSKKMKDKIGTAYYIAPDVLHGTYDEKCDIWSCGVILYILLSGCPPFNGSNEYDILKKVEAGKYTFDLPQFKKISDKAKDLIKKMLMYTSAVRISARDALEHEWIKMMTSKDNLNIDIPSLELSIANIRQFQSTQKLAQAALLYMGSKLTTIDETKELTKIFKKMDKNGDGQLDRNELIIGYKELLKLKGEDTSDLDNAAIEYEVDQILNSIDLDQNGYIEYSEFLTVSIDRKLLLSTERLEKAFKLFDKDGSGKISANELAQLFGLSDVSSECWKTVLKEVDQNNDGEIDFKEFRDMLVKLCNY

Plasmodium falciparum protein kinase 6 (PK6, PF3D7_1337100), sequence (Q8IDW1 1-305): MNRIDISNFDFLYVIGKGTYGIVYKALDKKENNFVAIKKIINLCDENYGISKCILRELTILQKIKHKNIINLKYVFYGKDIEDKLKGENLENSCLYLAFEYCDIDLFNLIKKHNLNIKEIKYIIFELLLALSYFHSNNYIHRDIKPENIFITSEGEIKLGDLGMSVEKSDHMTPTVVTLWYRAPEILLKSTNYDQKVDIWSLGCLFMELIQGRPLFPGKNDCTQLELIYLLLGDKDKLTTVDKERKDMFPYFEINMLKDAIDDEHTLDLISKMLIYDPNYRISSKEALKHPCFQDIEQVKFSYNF
L-lactate dehydrogenase (Plasmodium falciparum (isolate CDC / Honduras)), sequence (Q27743 whole entry, looked up): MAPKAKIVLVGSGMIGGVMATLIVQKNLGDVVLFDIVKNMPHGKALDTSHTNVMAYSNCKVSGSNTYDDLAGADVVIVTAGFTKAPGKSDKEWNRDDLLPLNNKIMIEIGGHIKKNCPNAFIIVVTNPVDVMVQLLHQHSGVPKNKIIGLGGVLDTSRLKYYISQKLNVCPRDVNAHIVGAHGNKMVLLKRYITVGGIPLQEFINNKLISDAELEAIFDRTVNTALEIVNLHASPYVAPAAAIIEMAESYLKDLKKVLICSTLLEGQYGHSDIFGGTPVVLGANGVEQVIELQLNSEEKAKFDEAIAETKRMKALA
Protein kinase 7 (PK7), Plasmodium falciparum 3D7 (PF3D7_0213400), sequence (Q7YTF7 1-343): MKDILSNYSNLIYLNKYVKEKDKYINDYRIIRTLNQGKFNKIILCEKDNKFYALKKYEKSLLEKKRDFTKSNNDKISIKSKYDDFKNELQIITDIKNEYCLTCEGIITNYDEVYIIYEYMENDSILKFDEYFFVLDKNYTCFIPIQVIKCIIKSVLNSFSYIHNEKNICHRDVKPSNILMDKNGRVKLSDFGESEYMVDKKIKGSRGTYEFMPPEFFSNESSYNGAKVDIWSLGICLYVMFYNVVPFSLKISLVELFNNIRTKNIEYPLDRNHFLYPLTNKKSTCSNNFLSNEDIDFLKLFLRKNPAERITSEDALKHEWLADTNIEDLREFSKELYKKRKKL
Calcium-dependent protein kinase 1 (Plasmodium falciparum (isolate 3D7)), sequence (P62344 whole entry, looked up): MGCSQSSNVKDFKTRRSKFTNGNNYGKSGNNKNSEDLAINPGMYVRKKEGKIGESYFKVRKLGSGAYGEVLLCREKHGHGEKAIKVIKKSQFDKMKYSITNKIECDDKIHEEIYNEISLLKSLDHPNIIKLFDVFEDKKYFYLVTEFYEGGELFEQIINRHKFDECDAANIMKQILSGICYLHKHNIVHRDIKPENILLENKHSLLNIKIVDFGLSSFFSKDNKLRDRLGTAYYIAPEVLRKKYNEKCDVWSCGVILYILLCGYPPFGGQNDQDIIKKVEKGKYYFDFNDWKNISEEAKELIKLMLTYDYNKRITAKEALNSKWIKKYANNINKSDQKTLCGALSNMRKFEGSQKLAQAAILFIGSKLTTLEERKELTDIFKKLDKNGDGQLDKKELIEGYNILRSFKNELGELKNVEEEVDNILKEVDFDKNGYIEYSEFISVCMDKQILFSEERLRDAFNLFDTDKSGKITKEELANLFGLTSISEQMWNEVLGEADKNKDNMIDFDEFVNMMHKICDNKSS

Row | Compound | growth inhibition [1] | inhibition [2] | inhibition [3] [%] | growth inhibition [4] | outcome [5] | outcome [6] | outcome [7] | outcome [8]
1 | Cc1cccc2[nH]c(-c3ccc(-c4ccc(CN5CCOCC5)cc4)cc3)nc12 | 86% (active) | 29% | 0 | 92% (active) | inactive | inactive | inactive | inactive
2 | O=C(Nc1cccc(-c2cccc(-c3nc4ccc(F)cc4[nH]3)c2)c1)c1ccoc1 | 35% | 36% | 5 | 98% (active) | inactive | inactive | inactive | inactive
3 | CN(C)Cc1cccc(-c2ccc(NC(=O)c3ccc4c(=O)n(C5CCCCC5)cnc4c3)cc2)c1 | 53% (active) | 92% (active) | -3 | 96% (active) | inactive | inactive | inactive | inactive
4 | Cc1cc(N[C@@H](CC(C)C)C(=O)NC2CCCC2)nc(NCc2ccccc2C)n1 | 44% | 2% | -3 | 98% (active) | inactive | inactive | inactive | inactive
5 | CCOC(=O)c1cn(CC)c2cc(OCc3ccccc3)ccc2c1=O | 96% (active) | 2% | 2 | 97% (active) | inactive | inactive | inactive | inactive
6 | Cc1cc(-c2ccc3c(c2)CCN(CCCOc2ccc4c(c2)CCN4C(=O)/C=C/c2ccccc2Cl)CC3)no1 | 50% (active) | 52% (active) | 1 | 88% (active) | inactive | inactive | inactive | inactive
7 | C[C@@H]1CN(c2cccc3c2nc(-c2cncc(C#N)c2)n3CCNCc2ccccc2)C[C@H](C)O1 | 9% | -5% | 5 | 83% (active) | inactive | inactive | inactive | inactive
8 | CCOc1cc(C)ccc1N(C1CCN(CCCCNC(=O)c2ccc(-c3ccc(C(F)(F)F)cc3)cc2)CC1)S(=O)(=O)c1ccccc1 | 85% (active) | 14% | -4 | 88% (active) | inactive | inactive | inactive | inactive
9 | O=C(CCc1cccnc1)Nc1cccc(-c2ccc(-c3nc4ccc(C(F)(F)F)cc4[nH]3)cc2)c1 | -5% | 38% | 3 | 93% (active) | inactive | inactive | inactive | inactive
10 | Cc1ccc(NC(=O)C2CCC2)cc1-c1ccc(C(=O)NCC2CC2)cc1 | 3% | 13% | 3 | 98% (active) | inactive | inactive | inactive | inactive
11 | CCCC(CNCc1cccc(OCC)c1)CNc1cc(=O)c2ccccc2[nH]1 (stereo not drawn) | 97% (active) | -4% | 4 | 101% (active) | inactive | inactive | inactive | inactive
12 | N#Cc1cc(C(=O)c2cc(Br)ccc2O)cn(C2CCCCC2)c1=O | 9% | 3% | 3 | 89% (active) | inactive | inactive | inactive | inactive
13 | C[C@H](Cc1ccc(OCCCCOc2ccc(C[C@@H](C)NC[C@H](O)c3cccc(Cl)c3)cc2)cc1)NC[C@H](O)c1cccc(Cl)c1 | 92% (active) | 68% (active) | 7 | 100% (active) | inactive | inactive | inactive | inactive
14 | CC[C@H](C)CNC(=O)c1cccc(-c2cccc(CNCC3CNCCCO3)c2)n1 (stereo partly drawn) | 54% (active) | 15% | 1 | 91% (active) | inactive | inactive | inactive | inactive
15 | O=c1cc(NCCCNCc2cccc(C(F)(F)F)c2Cl)[nH]c2ccccc12 | 24% | 0% | -2 | 94% (active) | inactive | inactive | inactive | inactive
16 | Cc1noc(C)c1C(=O)N1CCCC(c2[nH]c3c(C)cccc3c2-c2ccncc2)C1 (stereo not drawn) | 101% (active) | 16% | 6 | 102% (active) | inactive | inactive | inactive | inactive
17 | COc1cc(C)nc2ccc(NC(=O)c3cc([N+](=O)[O-])cc([N+](=O)[O-])c3)cc12 | 94% (active) | -2% | 2 | 102% (active) | inactive | inactive | inactive | inactive
18 | COc1cc(CNC2Cc3ccccc3C2)ccc1Oc1ccc2nc[nH]c2c1 | 50% (active) | 30% | -1 | 98% (active) | inactive | inactive | inactive | inactive

Row | Compound | growth inhibition [1] | inhibition [2] | inhibition [3] [%] | growth inhibition [4] | outcome [5] | outcome [6] | outcome [7] | outcome [8]
19 | O=C(C1CCCCC1)N1CCOC(CCN2CCC(c3ccccc3)CC2)(c2ccc(Cl)c(Cl)c2)C1 (stereo not drawn) | 86% (active) | 6% | 6 | 92% (active) | inactive | inactive | inactive | inactive
20 | O=C(Nc1ccc2c(c1)CCN2C1CCN(Cc2ccc(F)cc2Cl)C1)c1ccco1 (stereo not drawn) | 96% (active) | 4% | 2 | 97% (active) | inactive | inactive | inactive | inactive
21 | CS(=O)(=O)c1ccc(CNCc2ccc(-c3cccc(-c4nc5ccc(C(F)(F)F)cc5[nH]4)c3)cc2)cc1 | 100% (active) | 54% (active) | 8 | 102% (active) | inactive | inactive | inactive | inactive
22 | Cc1noc(C)c1-c1cccc(CNCc2cccc(-c3cccc(-c4nc5c(C)cccc5[nH]4)c3)c2)c1 | 66% (active) | 15% | 4 | 102% (active) | inactive | inactive | inactive | inactive
23 | O=C(Cc1ccccc1)NC(CCN1CCC(N(C2CC2)S(=O)(=O)c2cccc(C(F)(F)F)c2)CC1)c1ccc(Cl)c(Cl)c1 (stereo not drawn) | 27% | 19% | 6 | 85% (active) | inactive | inactive | inactive | inactive
24 | Cc1cccc2[nH]c(-c3ccc(-c4cccc(CNCCN(C)C)c4)cc3)nc12 | 98% (active) | 6% | 0 | 102% (active) | inactive | inactive | inactive | inactive
25 | CCOC(=O)c1cc(C(=O)NCCCCN2CCC(c3ccc4c(c3OC)CCCC4)CC2)ccc1-c1ccc(C(F)(F)F)cc1 | 60% (active) | 100% (active) | -3 | 101% (active) | inactive | inactive | inactive | inactive
26 | NC(=NCCCCC1CCCCC1)c1cccc(C(N)=NCCCCC2CCCCC2)n1 | 19% | 99% (active) | 3 | 100% (active) | inactive | inactive | inactive | inactive
27 | CCN1CCC(N(Cc2ccc(-c3ccc(C(F)(F)F)cc3)cc2)C(=O)Cn2c(SCc3cccc(F)c3F)cc(=O)c3ccccc32)C1 (stereo not drawn) | 91% (active) | 42% | 5 | 90% (active) | inactive | inactive | inactive | inactive
28 | O=C(Cn1c(CCc2cccc(F)c2F)cc(=O)c2ccccc21)N(CCN1CCCC1)Cc1ccc(-c2ccc(C(F)(F)F)cc2)cc1 | 57% (active) | 89% (active) | -2 | 99% (active) | inactive | inactive | inactive | inactive
29 | CC(C)NCc1cccc(-c2ccc(NC(=O)c3ccc(F)cc3)cc2)c1 | 3% | 7% | -1 | 92% (active) | inactive | inactive | inactive | inactive
30 | CC(=O)Nc1ccc(C(=O)Nc2ccc(-c3csc(-c4nc5ccccc5[nH]4)c3)cc2)cn1 | -2% | 11% | -3 | 93% (active) | inactive | inactive | inactive | inactive
31 | Cc1noc(C)c1-c1ccc(C(=C2CCCCCCC2)c2ccc(O)cc2)cc1 | 48% | -6% | 1 | 83% (active) | inactive | inactive | inactive | inactive
32 | CC(C)N=C(N)NN=Cc1ccc(Cl)c(Cl)c1 | 12% | -8% | -2 | 101% (active) | inactive | inactive | inactive | inactive
33 | CCN(CC)CCN(Cc1ccc(-c2ccc(C(F)(F)F)cc2)cc1)C(=O)Cn1c(CCc2cccc(F)c2F)cc(=O)c(C)c1C | 87% (active) | 35% | -4 | 97% (active) | inactive | inactive | inactive | inactive
34 | Cc1c(Oc2ccc(-n3ccnc3)cc2)ncnc1N1CCC2(CC1)CNCc1ccccc12 | 58% (active) | 26% | -3 | 95% (active) | inactive | inactive | inactive | inactive
35 | Cc1ccc(C)c(Cn2c(N3CCC(C(=O)NCc4cccs4)CC3)nc3ccccc32)c1 | 73% (active) | -2% | -6 | 89% (active) | inactive | inactive | inactive | inactive
36 | Cc1cc2nc(-c3ccc(/C=C/C(=O)NC4CCCCC4)cc3)[nH]c2cc1C | 10% | 9% | 2 | 93% (active) | inactive | inactive | inactive | inactive
